# Data published in ChEMBL document CHEMBL3988442, “University of Dundee, Small-Polar-MMV Screening Library” (2021).
# Target: T1, Aspartate--tRNA(Asp/Asn) ligase (Mycobacterium tuberculosis (strain ATCC 25618 / H37Rv)) (UniProt P9WFW3)
# T1 sequence (whole entry): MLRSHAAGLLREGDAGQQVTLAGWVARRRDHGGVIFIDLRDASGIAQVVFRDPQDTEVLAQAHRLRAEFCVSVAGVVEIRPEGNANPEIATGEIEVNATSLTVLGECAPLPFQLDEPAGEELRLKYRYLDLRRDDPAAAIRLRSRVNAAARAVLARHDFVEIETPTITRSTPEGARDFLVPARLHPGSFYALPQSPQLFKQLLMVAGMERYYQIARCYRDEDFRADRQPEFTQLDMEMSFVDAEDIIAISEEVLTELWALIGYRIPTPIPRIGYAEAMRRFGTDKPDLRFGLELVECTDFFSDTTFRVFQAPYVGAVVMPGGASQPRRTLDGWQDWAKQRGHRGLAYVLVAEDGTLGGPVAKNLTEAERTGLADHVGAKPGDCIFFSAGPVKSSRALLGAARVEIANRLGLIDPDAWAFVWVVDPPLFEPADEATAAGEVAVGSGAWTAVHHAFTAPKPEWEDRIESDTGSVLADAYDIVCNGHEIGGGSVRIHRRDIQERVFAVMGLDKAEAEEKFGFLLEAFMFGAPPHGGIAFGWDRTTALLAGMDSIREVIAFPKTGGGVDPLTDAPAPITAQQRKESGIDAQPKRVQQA
# Experiment: Assay for Asp RNA synthetase-1 from Mycobacterium tuberculosis
# Type: functional
# Parameters: scale not given: in the data most compounds retested in dose-response had high values
# Settings: 30 µM
row,SMILES,Percent Effect [%]
1,CSCC(C)(O)CNC(=O)c1ccc(Br)cc1F (stereo not given),3.26
2,CCc1[nH]ncc1C(=O)N1CCCN(Cc2cnn(C(C)C)c2)CC1,6.41
3,CNC(=O)[C@H]1C[C@@H]2CN(C(=O)c3cscn3)C[C@@H]2N1S(C)(=O)=O,2.65
4,CCOc1cccc2c1OCC(C(=O)NS(=O)(=O)Cc1ccccc1)=C2,-0.211
5,CCOc1cc(F)ccc1NS(=O)(=O)c1cc(C)c(C(=O)O)s1,1.85
6,CN(Cc1ccccn1)C(=O)[C@]12COC[C@H]1CN(Cc1cnn(C)c1)C2,-0.844
7,Cn1nc2c(cc1=O)CN(Cc1nnc(-c3ccco3)o1)CC2,15.6
8,CC(C)(N)C(=O)N1CCCC1c1cncc(Oc2ccc(F)cc2)n1 (stereo not given),-3.75
9,Cn1ccnc1C(NCc1csc(Br)c1)c1ccccc1 (stereo not given),-0.175
10,CC(CNCc1ccc(Cl)c(Cl)c1)Oc1ccccn1 (stereo not given),-0.523
11,CC(C)(O)CN1CCN(C(=O)c2cc3ccccc3c(=O)[nH]2)CC1,-2.19
12,CC(C)c1nn(C)c(N(C)C)c1CNCCC(=O)NC1CCCC1,-3.2
13,O=C(Nc1ccccc1)C1=CC2(CCNCC2)c2ccccc21,1.3
14,Cc1nccn1CC1CCCN1S(=O)(=O)Cc1ccon1 (stereo not given),-2.34
15,Cc1nc(-c2ccsc2)ccc1C(=O)O,-0.501
16,CC(C)NC(=O)[C@H]1C[C@@H]2[C@@H](C1)OCCN2Cc1cnn(C)c1,2.71
17,Cc1ncnc2c1CCN(Cc1cccs1)CC2,9.2
18,CCOc1ccccc1C(CC(=O)Nc1ccc(C)cn1)NC(C)=O (stereo not given),-0.122
19,CN(C)C(=O)CN1CCCC2(CCN(c3ccsc3)C2=O)C1 (stereo not given),2.4
20,CC(C)NC(=O)N1CCC2(C1)CN(c1ccsc1)C(=O)CN2C (stereo not given),11.4
